Pf growth 48h = P. falciparum growth inhibition at 48 hours (one generation). AID 504832. 310,000 tested, 5.9% active. Potency, µM (doses to about 28.7 µM), inactives show at the top dose activity change, negative = inhibition, hits mostly inhibitors. P. falciparum luciferase growth in erythrocytes, 48 h; also: % is scaled to controls: 0 for no effect and ±100 for the full control effect
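Firefly luciferase activity from engineered P. falciparum reports growth; inhibitors lower the luminescent signal. Cultures contained 2% hematocrit erythrocytes at 0.1% final parasitemia.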
SARS PLP yeast = inhibitors of SARS-CoV papain-like protease in yeast | S. cerevisiae expressing SARS-CoV PLpro, growth rescue | Potency, µM (highest dose often 32.9 µM), without a hit: at the top dose activity, positive = growth rescue, actives largely listed as activators | 330,000 tested, 0.19% active | AID 485353; calls by dose curve; also: 0% is about no effect; nearly all actives have a fitted effect of over 55% in size
NS1 function inh = blocks influenza NS1 protein function. Potency, µM (series often up to 46.1 µM), inactives show at the top dose activity, positive = more growth. 270,000 tested, 0.4% active; calls by dose curve; also: actives are rising curves; nearly all actives have a fitted effect of over 50% in size
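In this qHTS, NS1 from influenza A is expressed in budding yeast, where it slows growth. Cells are switched from glucose to 2% galactose medium (pH 6.0, -URA), treated with compound, and growth recovery is read at OD600.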
RE007 growth inh = less growth of the S. pombe RE007 Vpr strain; S. pombe RE007 Vpr strain, BacTiter-Glo ATP luminescence, 24 h; Potency, µM (series often up to 92.2 µM), without a hit: top-dose activity change, negative = less growth, actives largely listed as inhibitors; 360,000 tested, 0.21% active; AID 651644; active = well fitted falling curve with a large enough effect; inconclusive = small, poorly fitted or top-dose-only effect; inactive = no such curve, though single readings can be large or run the other way; also: % is scaled to controls: 0 for no effect and ±100 for the full control effect; nearly all actives have a fitted effect of over 50% in size
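Fission yeast RE007 carrying one integrated HIV-1 vpr copy, seeded at OD 0.01 in PMG+AL medium with 23 nL pinned compound. Grown 24 h at 30 degrees; viability read by BacTiter-Glo luminescence after 5 min.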
Pf growth 96h = P. falciparum growth inhibition at 96 hours; 320,000 tested, 6.9% active; Potency, µM (series often up to 28.7 µM), for the others: at the top dose activity change, negative = inhibition, hits mostly inhibitors; P. falciparum luciferase reporter growth, 96 h; also: % is scaled to controls: 0 for no effect and ±100 for the full control effect
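Compounds incubated with erythrocytes infected by luciferase-expressing P. falciparum (2% hematocrit, 0.05% parasitemia final) for 96 hours, 37 C in 5% CO2. Growth inhibition scored as decreased luciferase luminescence.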
* marks the source's active call; other numbers are inactive results; ? = inconclusive; . = not tested or not shown; [ ] = another dose, or the depositor's remark. Compounds with a hit are over-represented: about 9.5% of the library has one in this group of screens. Unless noted, calls follow the shape of the dose curve; as a rule, active = well fitted inhibition curve with a large enough effect; inconclusive = small, poorly fitted or top-dose-only effect, or another doubt; inactive = no such curve, though single readings can be large or run the other way. Potency is read from the fitted curve at half-maximal effect.

SMILES	Pf growth 48h	SARS PLP yeast	NS1 function inh	RE007 growth inh	Pf growth 96h
COc1ccc(CCNC(=O)c2ccc(NS(=O)(=O)c3ccc4[nH]c(=O)[nH]c4c3)cc2)cc1	?	-6.6%	.	3.5%	4.8%
CCOc1ccc(CCNC(=O)COC(=O)/C=C/c2ccco2)cc1OCC	8.28µM*	?	2.3%	-0.1%	7.38µM*
CCC(=O)Nc1cc(=O)[nH]c2nc(-c3ccc(Cl)cc3)nn12	0.262µM*	-0.1%	-0.5%	-0.7%	?
CCOC(=O)CN(C(=O)Cn1nnc(-c2ccc(OC)cc2)n1)C(C(=O)NC1CCCC1)c1ccc(F)cc1 (stereo unspecified)	13.1µM*	8.5%	-1.4%	-8.5%	14.7µM*
Cc1c(Cl)cc(C(C)(C)C)c(O)c1Cc1c(C)c(Cl)cc(C(C)(C)C)c1O	.	.	-18.6%	.	.
Cc1cccc(NC(=O)C2CCN(C(=O)NCc3ccccc3)CC2)c1C	2.3%	7.2%	-4.5%	0.8%	?
NC(=O)NC(=O)CSc1nnc(-c2ccc(Cl)cc2)n1CC1CCCO1 (stereo unspecified)	0.0%	1.2%	.	-3.0%	3.4%
CCOC(=O)CNC(=O)COc1ccc(Cl)cc1Br	5.1%	-0.9%	-6.8%	13.7%	10.4µM*
Cn1c(SCc2ccc(Cl)cc2)nnc1-c1ccc2nonc2c1	-19.4%	-0.6%	-1.3%	31.8%	-0.8%
Cc1cccc(Cl)c1NC(=S)N1CCN(c2ccc([N+](=O)[O-])cn2)CC1	1.65µM*	1.9%	1.7%	22.4%	1.65µM*
O=C1C=C(Nc2ccccc2O)c2ccccc2C1=O	10.4µM*	-21.6%	-80.0%	?	9.28µM*
c1ccc(CNc2cncnc2)cc1	1.1%	0.5%	6.2%	0.9%	3.4%
Clc1ccc(CNCCCSc2ncccn2)cc1Cl	30.8%	-9.4%	-1.3%	2.2%	?
O=C(O)COc1ccc(NC(=O)c2ccc3c(c2)C(=O)N(C2CCCCC2)C3=O)cc1	?	-1.2%	-6.2%	10.6%	-16.9%
CCOC(=O)N1CCC(N2Cc3cccc(C(=O)NCc4ccccc4OC)c3C2=O)CC1	13.1µM*	18.8%	-35.5%	14.6%	0.9%
O=C(CN(C(=O)Cn1nnc(-c2cccs2)n1)c1cnc2ccccc2c1)NCC1CCCO1 (stereo unspecified)	?	18.5%	-10.2%	-2.1%	14.7µM*
CC(=O)c1c(C)[nH]c(C(=O)OCc2cccc(C)c2)c1C	46.4%	-15.9%	-20.3%	-0.3%	103.4%
Oc1ccc2[nH]cc(CCCCN3CC=C(c4ccccc4)CC3)c2c1	4.26µM*	.	.	.	4.26µM*
c1ccc(COC(CN2CCCCCC2)CN2CCCCCC2)cc1	?	0.5%	4.8%	-18.6%	-26.7%
CC1(C(=O)NCc2ccncc2)Cc2c(-c3cccc(C(F)(F)F)c3)ccnc2O1 (stereo unspecified)	.	.	.	-12.8%	.
COc1ccc(N/C(C)=C/C(=O)c2ccccc2)cc1	190.7%	1.6%	-10.8%	-11.3%	11.7µM*
CN(CC(=O)O)Cc1oc(CO)cc(=O)c1O	.	.	-3.5%	-4.7%	.
COc1ccc(NC(=O)CN(C)C(=O)c2cc(-c3ccc(Cl)cc3)nc3ccccc23)cc1	?	-2.8%	.	1.5%	?
CCC1=C(OC(=O)N(CC)CC)N2C(=O)OC(=NCC3CC3)[C@]2(C)[C@H]2C1=CC[C@H]1C(=O)N(C)C(=O)[C@H]12	8.28µM*	3.7%	-3.0%	-6.7%	10.4µM*
COc1ccc(-c2nn(-c3ccccc3)cc2/C=N/NC(=O)c2cccc(S(=O)(=O)Nc3ccccc3Cl)c2)cc1	9.28µM*	9.0%	?	2.2%	2.94µM*
C[C@@H](C(=O)Nc1ccc2ccccc2c1)[C@@H]1C[C@@]1(C)[C@@H](NC(=O)c1cnccn1)c1ccccc1	?	-9.6%	?	1.2%	?
COc1ccc(N(C(=O)c2ccccc2C)S(=O)(=O)c2cccs2)cc1	?	-5.4%	?	-1.1%	8.28µM*
Cc1cccc(C(=O)OCC(=O)NN2C(=O)NC3(CCC(C)CC3)C2=O)c1O (stereo unspecified)	15.5%	0.1%	.	?	13.7%
